Assay outcomes from PubChem.
An excerpt weighted towards active compounds, which were near 2.9% of everything screened.
DRD3 antagonist = qHTS of D3 Dopamine Receptor Antagonist: qHTS | D(3) dopamine receptor (Homo sapiens), P35462 | D3R cells, DiscoveRx beta-arrestin luminescence, antagonist mode; hits give low values | max response, negative = inhibition, % | 2.5% of 360,000 active | AID 652054, 2013; in the data active means max response below about -50%; inconclusive means no clear call, values can overlap the other calls; further: on the % scale 0 is the no-effect control and ±100 the full control effect
Target sequence (P35462 whole entry, looked up): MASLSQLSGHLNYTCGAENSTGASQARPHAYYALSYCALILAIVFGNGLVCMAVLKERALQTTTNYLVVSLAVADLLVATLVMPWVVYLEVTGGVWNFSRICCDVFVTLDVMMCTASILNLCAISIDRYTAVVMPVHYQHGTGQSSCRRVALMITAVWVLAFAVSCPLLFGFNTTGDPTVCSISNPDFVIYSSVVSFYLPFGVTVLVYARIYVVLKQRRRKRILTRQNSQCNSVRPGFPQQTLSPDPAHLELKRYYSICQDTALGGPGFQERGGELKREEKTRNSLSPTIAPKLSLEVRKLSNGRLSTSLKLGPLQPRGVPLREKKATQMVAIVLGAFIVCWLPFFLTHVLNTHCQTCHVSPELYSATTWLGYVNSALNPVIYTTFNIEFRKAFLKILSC
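Cells expressing the human receptor were seeded at 1500 cells/well, incubated overnight at 37 degrees C in 5% CO2, then exposed to library compounds with dopamine controls for 90 minutes at 37 degrees C before luminescent detection.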
Integrin act MD = qHTS for Activators of Integrin-Mediated Alleviation for Muscular Dystrophy. alpha7betagal myoblasts, beta-gal FDG fluorescence, 48 h. Potency, µM (highest dose often 38.3 µM), without a hit: at the highest dose activation, most hits filed as activators. 0.064% of 350,000 active; active means well fitted activation curve with a large enough effect; inconclusive means small, poorly fitted or top-dose-only effect; inactive means no such curve, though single readings can be large or run the other way;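 further: potency means the concentration at half of the fitted maximal effect; 100% = response of the positive control SU9516; nearly all actives have a fitted effect of over 60% in size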
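Alpha7betagal+/- myoblasts (passage 13) were plated 16-24 hr, then exposed to compounds (1:260 dilution of DMSO stock) for 48 hours at 37C. After MPER lysis, β-galactosidase reporter activity was read as FDG fluorescence (ex 480/em 540) after 30 minutes.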
D3 ag = qHTS of D3 Dopamine Receptor Agonist: qHTS. D(3) dopamine receptor (Homo sapiens), P35462. D3R DiscoveRx beta-arrestin cells, luminescence, 90 min. max activation, %. 0.58% of 410,000 active. AID 652048, 2013; in the data active means max activation above about 30%; further: 0% is about no effect
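Agonist-mode cell screen: cells plated at 1500/well and incubated overnight at 37 °C, then exposed to library compounds for 90 min at 37 °C. Detection reagent was added for 30–60 min at room temperature, and luminescence was read.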
Active calls of the source: *; ? = inconclusive; . = no result given.

SMILES | DRD3 antagonist | Integrin act MD | D3 ag
Cc1cccc(NC(=O)CSc2nccn2Cc2ccc(F)cc2)c1C | . | . | 3
CC1(C)CC(=O)C=C(c2ccc(F)cc2OCc2ccccc2)C1 | 23 | 7% | 1
COc1ccccc1NC(=O)CSc1nnc(COc2ccc(Cl)cc2)o1 | -11 | ? | -11
CCCc1cc(=O)oc2c(CN3CCN(C)CC3)c(O)ccc12 | 5 | 15% | 32*
COc1ccc(CCC(=O)NNC(=O)Nc2cccc(Cl)c2)cc1 | 11 | -1% | 2
O=C(NNc1ncc(C(F)(F)F)cc1Cl)c1ccc(Cl)c(Cl)c1 | 2 | -15% | 18
CCNC(=O)/C(C#N)=C/c1c(N2CCN(c3ccccc3)CC2)nc2c(C)cccn2c1=O | -69* | -1% | -26
Oc1ccc2c(ccc3[nH]cnc32)c1 | -14 | 19% | -4
Cc1c(C)c2ccc(OCC(=O)N3CC[C@@]4(O)CCCC[C@H]4C3)cc2oc1=O | 11 | -9% | 33*
N#Cc1ccc(-c2ccco2)nc1SCc1ccccc1 | 3 | -7% | -3
Cc1ccc(-c2csc(N/N=C/c3ccco3)n2)cc1 | 7 | -17% | 1
C=CCNc1nc(NCCOC)c2sc(-c3ccccc3)cc2n1 | -23 | . | -11
Cc1ccc(CCNS(=O)(=O)c2cnc[nH]2)cc1 | -66* | 3% | -4
O=C(CCNC(=O)c1ccccc1Cl)Nc1cc(C(F)(F)F)ccc1Cl | -5 | 33% | -6
COc1cc(C(=O)N(Cc2ccc(N(C)C)cc2)CC2CCCO2)cc(OC)c1OC (stereo not given) | . | . | 4
O=C(CSCc1ccccc1)Nc1cccc(C(=O)Nc2ccc(C(=O)O)cc2)c1 | 3 | 20% | -4
COc1ccc(-c2csc(Cc3nnc4n3CCCCC4)n2)cc1OC | -1 | -14% | 6
COCCCN(C(=O)CSCC(=O)Nc1ccc(C)cc1)c1c(N)n(Cc2ccccc2)c(=O)[nH]c1=O | -10 | 17% | 0
OCCN1CCN(CCCN2c3ccccc3Sc3ccc(Cl)cc32)CC1 | ? | . | -94
CC(=O)NC(c1ccccc1)c1c(O)ccc2ccccc12 (stereo not given) | -7 | -7% | 34*
Cc1ccccc1NC(=O)C1CCN(C2=NS(=O)(=O)c3ccccc32)CC1 | -2 | 3% | -2
O=C(COC(=O)/C=C/C(=O)OCC(=O)NC12CC3CC(CC(C3)C1)C2)NC12CC3CC(CC(C3)C1)C2 | -59* | -67% | -22
CC(C)[C@H](NC(=O)N1CC(=O)Nc2ccccc21)C(=O)N1CCC[C@H]1C(=O)O | 0 | 11% | -31
C[C@H](O)[C@@H]1CN2CCc3c([nH]c4ccccc34)[C@@H]2C[C@@H]1N(C)C(=O)NC1CCCCC1 | -58* | -11% | -15
COc1ccc(C[C@H]2CN3C(=NC[C@@H]3Cc3ccc(O)cc3)N2C[C@H](C)NC(=O)c2ccc(C)c(Br)c2)cc1 | -81* | -53% | -110
SMILES | DRD3 antagonist | Integrin act MD | D3 ag
O=C(CNC(=O)Cn1ccc2ccccc2c1=O)NCCCN1CCN(c2cccc(Cl)c2)CC1 | -75* | -9% | -1
CC[C@@H](C(=O)[C@@H](C)[C@@H](O)[C@H](C)[C@@H]1O[C@@H]([C@@H](CC)C(=O)O)CC[C@@H]1C)[C@H]1O[C@]2(C=C[C@@H](O)[C@]3(CC[C@@](C)([C@H]4CC[C@](O)(CC)[C@H](C)O4)O3)O2)[C@H](C)C[C@@H]1C | 373 | . | 249*
COc1ccc2ccn(S(=O)(=O)c3ccccc3)c2c1 | 7 | -13% | 4
O=C1COc2ccc(C(=O)COC(=O)c3ccccc3F)cc2N1 | -51* | -3% | -1
O=C(NCCN1CCN(c2ccccc2)CC1)Nc1cccc(Br)c1 | -75* | -24% | 10
Cc1ccn2c(CNCCCn3cccn3)c(C(=O)N3CCCCCC3)nc2c1 | -58* | -2% | -15
COc1cc(C2c3cc4c(cc3OC(NCCc3ccccc3)C2C)OCO4)cc(OC)c1OC (stereo not given) | -7 | 0% | -1
Cc1ccc(NC(=O)Cc2nnc(SCC(=O)c3ccc(Br)cc3)n2C)cc1 | 21 | -9% | 11
